# Compounds without any hit were thinned out: in the full panel of roughly 83,000, 20% have a hit.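 Plates (96-well) were seeded with cells, treated with compound at one concentration, and incubated for 48 hours before percent growth was determined.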 The source made the active and inactive calls. How the source made its calls: active means growth percent below 10; inactive means the rest.
# System: MCF7 breast
# Assay: NCI-60 one-dose screen, 48 h (100 = growth as untreated, 0 = no growth, -100 = all killed)
# Settings: 10 µM unless noted
row,Compound,growth
1,NC(=O)NCCO,98.3% (inactive)
2,Ic1cccs1,97.9% (inactive)
3,O=S1(=O)c2ccccc2Oc2ccccc21,87.8% (inactive)
4,CSc1nc2[nH]ncc2c(=O)[nH]1,98.1% (inactive)
5,CC(=O)NC(O)C(Cl)Cl (stereo not given),93.7% (inactive)
6,COC(=O)c1cccc([N+](=O)[O-])c1,104% (inactive)
7,O=C(NCc1ccccc1)c1cccc([N+](=O)[O-])c1,97.8% (inactive)
8,Cc1ccc(C2CCCCC2)cc1Br,96.9% (inactive)
9,COC1OC(C(O)C(O)CO)C(O)C(O)C1O (stereo not given),97.1% (inactive)
10,C=CCS(C)(=O)=O,96.3% (inactive)
11,C/C(=N\Nc1ccc([N+](=O)[O-])cc1[N+](=O)[O-])c1ccc(Br)cc1,97.2% (inactive)
12,Nc1ncnc(Nc2ccccc2)n1,101% (inactive)
13,CCOC(C=O)OCC,95.4% (inactive)
14,CC(C)C(C)(C)C(=O)C(C)(C)C(C)(C)C,97% (inactive)
15,C=C(C)COc1ccc(C(C)(C)C)cc1,98.5% (inactive)
16,CCC(C)c1c(N)n(S(=O)(=O)c2ccc(C)cc2)oc1=O (stereo not given),108% (inactive)

row,Compound,growth
1,CCN(C(=O)Nc1ccccc1Cl)c1ccccc1,100% (inactive)
2,CCN(C(C)=O)c1ccc([N+](=O)[O-])cc1,98.1% (inactive)
3,NNc1ncccn1,101% (inactive)
4,O=C(O)c1ccc([N+](=O)[O-])cc1S(=O)(=O)O,104% (inactive)
5,CC(C)C1CCC(C)C(O)C1 (stereo not given),100% (inactive)
6,CC(=O)Oc1c(Cl)cccc1-c1ccccc1,101% (inactive)
7,C/C(=N\N=C(/C)c1cccc([N+](=O)[O-])c1)c1cccc([N+](=O)[O-])c1,86.8% (inactive)
8,CCCNS(=O)(=O)c1ccc(Cl)cc1,93.3% (inactive)
9,CC(C)C(=O)OCCOc1ccc(C(C)(C)C)cc1,95.4% (inactive)
10,COc1cccc(C(=O)O)c1OC,87.2% (inactive)
11,OCCc1ccc(Cl)cc1,93.7% (inactive)
12,O=C(Nc1cccc(Cl)c1)c1ccc(Cl)cc1Cl,83.3% (inactive)
13,O=C(Oc1ccccc1Cl)c1ccc(Cl)cc1Cl,84.6% (inactive)
14,NNc1ncnc2c1ncn2C1OC(CO)C(O)C1O (stereo not given),6.39% (active)
15,Cc1[nH]nc(C(N)=O)c1[N+](=O)[O-],97.4% (inactive)
16,CCCCCC(=O)OCCC1CCCCC1,107% (inactive)

# System: HCT-116 colon
# Assay: as above
# Settings: 10 µM unless noted
row,Compound,growth
1,NC(=O)NCCO,109% (inactive)
2,Ic1cccs1,103% (inactive)
3,O=S1(=O)c2ccccc2Oc2ccccc21,102% (inactive)
4,CSc1nc2[nH]ncc2c(=O)[nH]1,98.1% (inactive)
5,CC(=O)NC(O)C(Cl)Cl (stereo not given),114% (inactive)
6,COC(=O)c1cccc([N+](=O)[O-])c1,110% (inactive)
7,CC(CCC#N)(CCC#N)C(=O)c1ccccc1,112% (inactive)
8,O=C(NCc1ccccc1)c1cccc([N+](=O)[O-])c1,103% (inactive)
9,CC(CC(CCC(=O)O)(c1ccccc1)c1ccccc1)N(C)C (stereo not given),97.2% (inactive)
10,Cc1ccc(C2CCCCC2)cc1Br,105% (inactive)
11,COC1OC(C(O)C(O)CO)C(O)C(O)C1O (stereo not given),90.5% (inactive)
12,C=CCS(C)(=O)=O,94% (inactive)
13,C/C(=N\Nc1ccc([N+](=O)[O-])cc1[N+](=O)[O-])c1ccc(Br)cc1,102% (inactive)
14,Nc1ncnc(Nc2ccccc2)n1,118% (inactive)
15,CCOC(C=O)OCC,105% (inactive)
16,C/C(=N\O)c1ccccn1,111% (inactive)
17,CC(C)C(C)(C)C(=O)C(C)(C)C(C)(C)C,97.7% (inactive)
18,C=C(C)COc1ccc(C(C)(C)C)cc1,96% (inactive)
19,CCC(C)c1c(N)n(S(=O)(=O)c2ccc(C)cc2)oc1=O (stereo not given),102% (inactive)

row,Compound,growth
1,CCN(C(=O)Nc1ccccc1Cl)c1ccccc1,112% (inactive)
2,CCN(C(C)=O)c1ccc([N+](=O)[O-])cc1,109% (inactive)
3,NNc1ncccn1,98.1% (inactive)
4,O=C(O)c1ccc([N+](=O)[O-])cc1S(=O)(=O)O,95.6% (inactive)
5,CC(C)C1CCC(C)C(O)C1 (stereo not given),111% (inactive)
6,CC(=O)Oc1c(Cl)cccc1-c1ccccc1,101% (inactive)
7,O=Cc1c(O)c2ccccc2[nH]c1=O,89.4% (inactive)
8,C/C(=N\N=C(/C)c1cccc([N+](=O)[O-])c1)c1cccc([N+](=O)[O-])c1,89.8% (inactive)
9,CCCNS(=O)(=O)c1ccc(Cl)cc1,103% (inactive)
10,CC(C)C(=O)OCCOc1ccc(C(C)(C)C)cc1,105% (inactive)
11,COc1cccc(C(=O)O)c1OC,103% (inactive)
12,CC(C)(N)CO[C@H]1C[C@H]2CC[C@@]1(C)C2(C)C,89.9% (inactive)
13,OCCc1ccc(Cl)cc1,101% (inactive)
14,O=C(Nc1cccc(Cl)c1)c1ccc(Cl)cc1Cl,89% (inactive)
15,C1C[S+]2CC[S+]1CC2,104% (inactive)
16,O=C(Oc1ccccc1Cl)c1ccc(Cl)cc1Cl,95.2% (inactive)
17,NNc1ncnc2c1ncn2C1OC(CO)C(O)C1O (stereo not given),4.61% (active)
18,Cc1[nH]nc(C(N)=O)c1[N+](=O)[O-],99.9% (inactive)
19,CCCCCC(=O)OCCC1CCCCC1,89.8% (inactive)
